# This is part of a sample that, as a whole, favours compounds with a hit. Of some 83,000 tested, about 20% had one in any assay.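 Note: values are percent growth. 100 is the growth of untreated cells, values between 100 and 0 indicate rising inhibition; between -100 and 0 indicates cell death.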 Active and inactive are the calls of the source. How the source made its calls: active means growth percent below 10; inactive means the rest.
# Test system: SR leukemia
# Assay: NCI-60 one-dose screen, 48 h (100 = growth as untreated, 0 = no growth, -100 = all killed)
# Conditions: 10 µM unless noted
row,Structure (SMILES),growth
1,CC(=O)Nc1ccc(O)c(C)c1,94.6% (inactive)
2,O=C(c1cccc(C(=O)c2ccc3c4c(cccc24)C(=O)N(c2ccccc2)C3=O)c1)c1ccc2c3c(cccc13)C(=O)N(c1ccccc1)C2=O,57.4% (inactive)
3,Cc1ccc(S(=O)(=O)Oc2ccc3sc4c(CO)ccc(NCCN(C)C)c4c(=O)c3c2)cc1,-38.8% [100 µM] (active)
4,O=C1NC(=O)/C(=C\c2ccncc2)N1,92.2% (inactive)
5,O=C(c1ccccc1O)N1CCCC1,99.5% (inactive)
6,C1Cc2onc(-c3noc4c3CCC4)c2C1,99.1% (inactive)
7,O=S(=O)(O)c1ccc(O)c(C2CCCCC2)c1,98.3% (inactive)
8,CNc1ccccc1C(=O)N/N=C/C=C/c1ccccc1,2.42% (active)
9,O=C(O)CC1=CCCCC1,96.7% (inactive)
10,CC(C)c1ccc(C(=O)OCCCl)cc1,106% (inactive)
11,CCCCCCCCNC(=O)C(C)C,102% (inactive)
12,Cc1ccc(C)c2c1CCC2=O,132% (inactive)
13,CC1(C)CCC(C)(C)NC(=S)N1,92.1% (inactive)
14,COc1ccc(/C=N/NC(=O)COCC(=O)N/N=C/c2ccc(OC)cc2)cc1,96.7% (inactive)
15,Cc1ccccc1NC(=O)Oc1ccc(Cl)cc1C(=O)c1ccccc1,94.2% (inactive)
16,CC(=O)c1cccs1,92.9% (inactive)
17,CSc1cnc2ccccc2n1,95.4% (inactive)
18,CCCC(OC(C)=O)c1ccc2c(c1)OCO2 (stereo not given),103% (inactive)
19,CC(C)N(C(=O)c1ccccc1)C(C)C,110% (inactive)
20,O=C(O)c1ccc(OCc2ccccc2)cc1,99.8% (inactive)

# Reference: PubChem BioAssay (NCI)
